Screening data from PubChem BioAssay.
Shown are actives, neighbours in structure and some others; about 3.1% of the full set was active somewhere.
Wnt act: activators of Wnt/beta-catenin signaling; Wnt/beta-catenin reporter cell assay, activator, plate reader; activation, % at 9.35 µM; 300,000 tested, 1.2% active; AID 743398; in the data active = activation above about 30%, passing the limit was not always enough; inconclusive = no clear call, values can overlap the other calls;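 note: 0% = neutral control wells and 100% = positive control wells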
esBAF inh: inhibitors of esBAF chromatin remodeling in mouse ES cells; 350,000 tested, 2% active; Bmi1-luciferase knock-in reporter, 24 h; 100% = twice the neutral-well signal; reporter increase, % at 12.5 µM; in the data active = activation above about 40%; inconclusive = no clear call, values can overlap the other calls;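 note: 0% = median of the plate's neutral control wells and 100% = double that signal; a rise in the Bmi1 reporter signal indicates esBAF inhibition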
Rtt109 Vps75: C. albicans Rtt109 histone acetyltransferase inhibition. Q5AAJ8. purified Rtt109/Vps75, ThioGlo CoA-SH fluorescence, 4 h. inhibition, % at 34.9 µM. 330,000 tested, 0.16% active;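 active = inhibition of at least 50% in every replicate; inconclusive = best replicate reaches 50% inhibition but some replicates fall short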
Target sequence (Q5AAJ8 whole entry, looked up): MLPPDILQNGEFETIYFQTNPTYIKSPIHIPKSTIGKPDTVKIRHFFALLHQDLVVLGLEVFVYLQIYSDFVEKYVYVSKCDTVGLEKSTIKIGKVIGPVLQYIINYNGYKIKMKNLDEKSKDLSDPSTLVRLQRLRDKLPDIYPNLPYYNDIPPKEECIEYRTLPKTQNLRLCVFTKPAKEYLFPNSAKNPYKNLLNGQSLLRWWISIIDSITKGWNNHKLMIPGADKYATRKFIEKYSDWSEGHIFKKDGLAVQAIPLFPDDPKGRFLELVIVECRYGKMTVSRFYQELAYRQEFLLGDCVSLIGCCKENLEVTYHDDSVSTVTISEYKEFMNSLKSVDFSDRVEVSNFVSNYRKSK
MITF TRPM1 HTS: increases MITF-driven TRPM1 promoter luciferase signal | activation, % at 12.5 µM | AID 588334 | 300,000 tested, 0.75% active | SK-MEL-5 TRPM1-promoter luciferase, 24 h; % of positive control, neutral wells = 0;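 active = mean activation of at least 80% with every replicate also reaching 80%; inconclusive = mean reaches 80% but some replicate falls short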;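 note: 0% = neutral control wells and 100% = parthenolide positive control wells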
C2C12 statin: suppressors of simvastatin-induced myotoxicity in C2C12 myotubes | ATP luminescence, 48 h; scaled: DMSO 0, geranylgeraniol control 100 | AID 602340 | 330,000 tested, 0.78% active | rescue of ATP level, % at 7.49 µM;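 active = mean ATP rescue above about 67%, or every replicate alone reaching that limit, limit read from the data, passing the limit was not always enough; inconclusive = no clear call, values can overlap the other calls; inactive = mean under the limit and some replicate under it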;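 note: myotubes were challenged with 10 µM simvastatin during compound exposure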
Numbers without * were called inactive.

How did COc1ccc(-c2nnn(CC(=O)N3CCOCC3)n2)cc1 do in these assays?
Wnt act: -0.9; esBAF inh: -1.0; Rtt109 Vps75: -2.7; MITF TRPM1 HTS: -11.1; C2C12 statin: 6.7

What do the screens show for `C[C@H]1CN([C@@H](C)CO)S(=O)(=O)c2ccc(C#CC(C)(C)O)cc2O[C@@H]1CN(C)C`?
esBAF inh: 1.3; C2C12 statin: 4.4

Results for CC(C)=CC(=O)Nc1ccc(Cl)cc1 ?
Wnt act: 44.8*; Rtt109 Vps75: -3.3; MITF TRPM1 HTS: 89.4*

What do the screens show for `COc1ccc(O)c(C(=O)c2cnn(-c3ccccc3)c2)c1`?
Wnt act: -2.0; esBAF inh: 52.6*; Rtt109 Vps75: 9.6; MITF TRPM1 HTS: 32.4; C2C12 statin: 17.5

How did CCSc1nnc(NC(=O)c2csc3c2CCC(C)C3)s1 (stereo not given) do in these assays?
esBAF inh: 3.7; Rtt109 Vps75: -0.5; MITF TRPM1 HTS: 23.1; C2C12 statin: -6.3

How did O=C(Nc1ccc(N2CCOCC2)c(Cl)c1)c1ccc(Br)o1 do in these assays?
Wnt act: 52.9*; esBAF inh: 60.4*; Rtt109 Vps75: -8.4; MITF TRPM1 HTS: 105.5*; C2C12 statin: -65.4

What do the screens show for `Cc1nnc(NC(=O)c2cccc(F)c2)s1`?
esBAF inh: 13.2; Rtt109 Vps75: 8.2; MITF TRPM1 HTS: 6.2; C2C12 statin: 1.9

How did O=C(Nc1cccc(F)c1)c1ccc2ncsc2c1 do in these assays?
esBAF inh: 15.5; Rtt109 Vps75: 6.9; MITF TRPM1 HTS: -4.5; C2C12 statin: -12.6

How did COCC(=O)Nc1ccc2c(c1)C(=O)N(C)[C@@H]1CC[C@H](CC(=O)NCC(F)(F)F)O[C@@H]1CO2 do in these assays?
esBAF inh: 0.2; C2C12 statin: -8.3

What do the screens show for `COc1ccc(NC(=O)c2sc3nc(C)cc(C)c3c2N)cc1`?
Wnt act: 12.2; esBAF inh: inconclusive; Rtt109 Vps75: -6.6; MITF TRPM1 HTS: 104.5*; C2C12 statin: -9.6

What do the screens show for `O=C(O)COc1ccc(/C=C/c2nc(-c3ccccc3O)n[nH]2)cc1`?
Wnt act: -1.6; esBAF inh: 0.3; Rtt109 Vps75: -7.5; C2C12 statin: -0.9

How did O=C(C[C@H]1CC[C@@H](NC(=O)c2ccccc2)[C@@H](CO)O1)NCCc1ccncc1 do in these assays?
esBAF inh: -1.7; C2C12 statin: -0.2

Results for COC(=O)c1cnc(SCC(=O)c2ccccc2)n1C ?
Wnt act: 32.5*; esBAF inh: 15.2; Rtt109 Vps75: 8.6; MITF TRPM1 HTS: 33.3; C2C12 statin: -10.9

How did N#Cc1ccc(-c2ccc3c(c2)[C@H]2[C@H](CCN2C(=O)CN2CCOCC2)[C@@H](CO)N3)cc1 do in these assays?
esBAF inh: -4.9; C2C12 statin: 0.6

What do the screens show for `Clc1ccccc1OCc1nc(-c2ccccn2)no1`?
Wnt act: 39.0*; esBAF inh: 0.5; Rtt109 Vps75: -6.1; MITF TRPM1 HTS: 24.1; C2C12 statin: -1.3

What do the screens show for `Cc1c(-c2ccccc2)nnn1-c1ccc(F)cc1F`?
Wnt act: 9.9; esBAF inh: 50.7*; Rtt109 Vps75: 13.9; MITF TRPM1 HTS: 73.1; C2C12 statin: 1.2

How did COc1ccc(/C=N/NC(=O)c2ccn[nH]2)cc1CSc1ccccn1 do in these assays?
Wnt act: 0.0; esBAF inh: 44.9*; Rtt109 Vps75: 6.9; MITF TRPM1 HTS: 32.5; C2C12 statin: 4.7

How did O=[N+]([O-])c1ccc(N=NN(CCO)CCO)cc1 do in these assays?
Wnt act: -1.0; MITF TRPM1 HTS: -12.2

What do the screens show for `Cc1ccc(NC(=O)CSc2nc(O)c(Cc3ccccc3)c(=O)n2-c2ccccc2)cc1`?
Wnt act: -1.3; esBAF inh: 24.6*; Rtt109 Vps75: 14.7; MITF TRPM1 HTS: 5.5

What do the screens show for `COc1cccc(S(=O)(=O)Nc2ccc3c(c2)OC[C@H](C)NC[C@@H](C)[C@@H](OC)CN(C)C3=O)c1`?
esBAF inh: 3.3; C2C12 statin: 7.8

Results for Cc1ccccc1NC(=O)c1ccc2c(c1)OCCO2 ?
esBAF inh: 46.7*; Rtt109 Vps75: -5.3; MITF TRPM1 HTS: 66.9; C2C12 statin: -13.5

What do the screens show for `Cc1ccccc1Nc1nc(N)nc(COC(=O)c2ccco2)n1`?
Wnt act: -3.1; esBAF inh: 77.1*; Rtt109 Vps75: -5.3; MITF TRPM1 HTS: 49.8; C2C12 statin: -0.8

How did O=Nc1c(O)[nH]c2ccc(F)cc12 do in these assays?
Wnt act: 0.8; MITF TRPM1 HTS: -12.0

Results for CCCNC(=O)C[C@H]1C[C@@H]2c3cc(NS(=O)(=O)c4ccc(OC)cc4)ccc3O[C@@H]2[C@@H](CO)O1 ?
esBAF inh: 0.3; C2C12 statin: 7.6

What do the screens show for `COc1ccc(/C=N/NC(=O)c2sc3nc(C)cc(C)c3c2N)cc1`?
Wnt act: -2.7; Rtt109 Vps75: -4.6

How did CCOc1ccc(C(=O)N(CC)CC(=O)Nc2ccc3c(c2)OCCO3)cc1 do in these assays?
Wnt act: -3.0; esBAF inh: inconclusive; Rtt109 Vps75: -2.1; C2C12 statin: 3.8

What do the screens show for `COC(=O)[C@H]1[C@H](CO)[C@H]2Cn3c(ccc(/C=C/c4ccccc4)c3=O)[C@H]2N1C(=O)C1CCCC1`?
esBAF inh: 5.5; C2C12 statin: -0.7

What do the screens show for `CC(=O)Nc1cc(F)c2c(c1F)Cc1cc(F)ccc1-2`?
Wnt act: -0.2; esBAF inh: 103.5*; Rtt109 Vps75: -3.8; MITF TRPM1 HTS: 49.9; C2C12 statin: -4.9

Results for O=C(Nc1ccccn1)c1cccc(S(=O)(=O)N2CCCCC2)c1 ?
esBAF inh: 8.8; Rtt109 Vps75: -3.8; MITF TRPM1 HTS: -1.7; C2C12 statin: 8.2

How did CC(=O)NCCc1nc2cc(NC(=O)c3ccc(Cl)cc3)ccc2n1C do in these assays?
Wnt act: 22.6; Rtt109 Vps75: -1.0; MITF TRPM1 HTS: 27.8

How did COc1ccc2c(=O)c(N3C(=O)c4ccccc4C3=O)c(C)oc2c1 do in these assays?
Wnt act: -1.2; esBAF inh: 1.5; Rtt109 Vps75: -0.7; MITF TRPM1 HTS: 5.3; C2C12 statin: 22.2

How did C[C@@H]1CCCCO[C@@H](CN(C)C(=O)Nc2ccc(F)cc2)[C@H](C)CN([C@H](C)CO)C(=O)c2cc(NC(=O)Nc3ccccc3)ccc2O1 do in these assays?
esBAF inh: 0.4; C2C12 statin: 18.1

How did O=C(CN1C(=O)CCS(=O)(=O)c2ccccc21)NCc1ccccc1 do in these assays?
esBAF inh: -4.4; Rtt109 Vps75: 0.0; MITF TRPM1 HTS: 4.3; C2C12 statin: 72.2*

Results for Cc1ccccc1-c1cnc2c(c1)C(=O)N([C@@H](C)CO)C[C@@H](C)[C@H](CN(C)C(=O)c1cccnc1)O2 ?
esBAF inh: -0.3; C2C12 statin: 5.7

What do the screens show for `CN(C)c1ccc(/C=C/c2ccncc2)cc1`?
Wnt act: 43.5*; esBAF inh: 30.2; Rtt109 Vps75: -21.2; MITF TRPM1 HTS: 60.3; C2C12 statin: -6.0

What do the screens show for `Cc1ccc(S(=O)(=O)Nc2cccc3c2O[C@H](CN(C)C(=O)Nc2ccc4c(c2)OCO4)[C@@H](C)CN([C@@H](C)CO)C3=O)cc1`?
esBAF inh: 30.2; C2C12 statin: -35.9
